Data reported in PubChem BioAssay (NCI).
About 83,000 compounds went through this panel and 20% of them were active in at least one assay; those are over-represented in the sample as a whole.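 Each cell line was grown in a 96-well plate and treated with one concentration of compound for 48 hours. Values below 10 were considered active.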 Values without a mark were called inactive. Calls of active or inactive are those of the source.

Assays:
Assay in all cases: NCI-60 one-dose screen, 48 h (100 = growth as untreated, 0 = no growth, -100 = all killed)
Conditions in all cases: 10 µM unless noted
[1] = system: NCI-H23 lung
[2] = system: NCI-H226 lung
[3] = system: NCI-H322M lung
[4] = system: HOP-62 NSCLC
[5] = system: NCI-H460 lung
[6] = system: HOP-92 NSCLC
[7] = system: NCI-H522 lung
[8] = system: A549/ATCC NSCLC
[9] = system: 786-0 renal
[10] = system: COLO 205 colon

Structure (SMILES) | growth [1] | growth [2] | growth [3] | growth [4] | growth [5] | growth [6] | growth [7] | growth [8] | growth [9] [%] | growth [10]
O=C1/C(=C/c2ccc(Br)cc2)COc2ccc(O)cc21 | 101% | 95.5% | 95.6% | 99% | 102% | 99.9% | 15.8% | 91.1% | 76.4 | 86.8%
CNC1=C([N+](=O)[O-])C(c2ccc(OC)cc2)C(C#N)=C(c2ccc[nH]2)O1 (stereo not given) | 98.5% | 102% | 101% | 99% | 100% | 96.2% | 92.3% | 106% | 106 | 107%
Cc1c2cnccc2c(C)c2c1c1cc(C(=O)O)ccc1n2C | -32.4% (active) | -25.8% (active) | -1.54% (active) | -8.17% (active) | 1.58% (active) | -3.06% (active) | -47.8% (active) | 8.95% (active) | 22.3 | -9.71% (active)
O=C(CSc1nnc(-c2cc(-c3ccc(Cl)cc3)nc3ccccc23)n1-c1ccccc1)Nc1ccc(Cl)cc1 | 99.7% | 95% | 102% | 114% | 100% | 111% | 93.4% | 96.2% | 96.8 | 115%
CC1(C)C2=C(C(=O)N1Cc1ccccc1)C(c1ccco1)N(C(=O)C1CCC1)CCN2 (stereo not given) | 95.8% | 116% | 107% | 103% | 106% | 115% | 93.8% | 75.8% | 99.5 | 112%
Cc1c(N2CCCCC2)[nH]c2ccccc12 | 108% | 119% | 104% | 119% | 101% | 46.8% | 90.2% | 89% | 103 | 124%
Fc1ccc(/C=C/c2cc(/C=C/c3ccc(F)cc3)n(-c3cc(F)cc(F)c3)n2)cc1 | 98.3% | 109% | 86.5% | 96% | 107% | 83% | 61.7% | 90.8% | 77.4 | 119%
CS(=O)(=O)c1cccc(Nc2ncc3cc(-c4ccccc4Cl)ccc3n2)c1 | 26.7% | 31.1% | 26.8% | 15.3% | 5.47% (active) | -1.06% (active) | -44.3% (active) | 13.8% | 12.2 | -8.05% (active)
CNC(=O)c1cc(Oc2ccc3nc(NC(=O)Nc4ccc(F)cc4F)sc3c2)ccn1 | 47% | 52.8% | 62.2% | 60.7% | 63% | -13.7% (active) | 68.7% | 44.8% | 64 | 87.1%
O=C(/C=C/c1cccc([N+](=O)[O-])c1)c1ccc(Nc2nc(Nc3ccc(F)cc3)nc(Nc3ccc(Cl)cc3)n2)cc1 | 81.4% | 87.2% | 87.6% | 151% | 91.9% | 50.9% | 82.8% | 83% | 99.4 | 91.2%
COc1cc(OCc2cccc(-c3ccccc3)c2C)cc(OC)c1CN1CCCCC1C(=O)NCCOCCOCCN (stereo not given) | 86.8% | 86.4% | 89.6% | 89.8% | 41.8% | 46.4% | 93.3% | 70.6% | 90.8 | 20%
Cn1ncc(CC(=O)O)c1-n1nnc2cc(Cl)ccc2c1=O | 102% | 95.2% | 80.3% | 105% | 108% | 105% | 97.3% | 97.3% | 96.6 | 118%
